TrxR1 inh – inhibitors of rat thioredoxin reductase 1. O89049. recombinant rTrxR1, NADPH fluorescence consumption, selenite substrate. Potency, µM (highest dose often 114 µM), inactives show top-dose activity change, negative = inhibition, hits mostly inhibitors. actives 1% (n = 390,000). AID 588453; also: potency is read from the fitted curve at half-maximal effect; nearly all actives have a fitted effect of over 65% in size
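Rat TrxR1 (90 nM in the dispensed reagent) was pre-reduced with 400 uM NADPH for 5 min at room temperature, then incubated with compound for 15 min. After 400 uM selenite was added, NADPH fluorescence (Ex 340/Em 450 nm) was followed for 8 min.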
Integrin act MD – activates integrin-mediated alleviation for muscular dystrophy. Potency, µM (titrated, usually from 38.3 µM), without a hit: top-dose activation, hits mostly activators. actives 0.064% (n = 350,000). alpha7betagal myoblasts, beta-gal FDG fluorescence, 48 h;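 also: potency is read from the fitted curve at half-maximal effect; 100% = response of the positive control SU9516; nearly all actives have a fitted effect of over 60% in size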
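Alpha7betagal+/- myoblasts (passage 13) were plated 16-24 hr, then exposed to compounds (1:260 dilution of DMSO stock) for 48 hours at 37C. After MPER lysis, β-galactosidase reporter activity was read as FDG fluorescence (ex 480/em 540) after 30 minutes.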
PI4K2A block – PI4K2A (human) kinase inhibition. Q9BTU6. purified PI4K2A, ADP-Glo luminescence, 1 h; active compounds read low. activity change, negative = inhibition, % at 76.9 µM. actives 0.13% (n = 420,000). AID 1346378; in the data active = activity change below about -50%; inconclusive = mostly about -30% to -49%;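 also: -100% = wells without enzyme as full effect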
Target sequence (Q9BTU6 whole entry, looked up): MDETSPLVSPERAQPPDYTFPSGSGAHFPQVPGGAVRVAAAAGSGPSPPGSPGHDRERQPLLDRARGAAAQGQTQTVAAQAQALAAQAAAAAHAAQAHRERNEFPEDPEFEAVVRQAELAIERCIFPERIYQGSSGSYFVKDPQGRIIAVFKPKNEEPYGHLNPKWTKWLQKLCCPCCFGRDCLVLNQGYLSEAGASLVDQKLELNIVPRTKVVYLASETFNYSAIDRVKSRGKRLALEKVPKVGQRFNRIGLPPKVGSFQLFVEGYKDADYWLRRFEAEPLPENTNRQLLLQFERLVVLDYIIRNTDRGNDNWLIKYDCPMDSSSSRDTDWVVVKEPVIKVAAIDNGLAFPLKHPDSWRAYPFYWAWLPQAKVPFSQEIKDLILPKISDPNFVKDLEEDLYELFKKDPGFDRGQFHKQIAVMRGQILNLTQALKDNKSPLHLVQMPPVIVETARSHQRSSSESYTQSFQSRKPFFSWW
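Compounds are screened against recombinant PI4K2A using PI as substrate and ATP, the latter dispensed at 300 microM. Reactions run one hour at ambient temperature before ADP-Glo detection; full inhibition defined by wells lacking enzyme.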
GALK inhibitor – blocks human galactokinase activity | Purified GALK, Kinase-Glo residual ATP luminescence | actives 0.007% (n = 270,000) | Potency, µM (highest dose often 57.5 µM), for inactives: at the top dose activity change, negative = inhibition, usual class: inhibitors | P51570; also: potency is read from the fitted curve at half-maximal effect
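Luminescence from leftover ATP (Ultra-Glo luciferase/luciferin) served as read-out after a 1 h room-temperature reaction of 5 nM GALK with 35 uM ATP and 100 uM galactose.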
TrxR1 substrate – is turned over as a substrate by rat TrxR1; O89049; purified TrxR1 substrate turnover, NADPH consumption readout; Potency, µM (series often up to 114 µM), without a hit: at the top dose activity change, negative = substrate turnover; actives 0.01% (n = 390,000); AID 588456; also: potency is read from the fitted curve at half-maximal effect; nearly all actives have a fitted effect of over 50% in size
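Rat TrxR1, dispensed at 90 nM, was prereduced with 400 uM NADPH (final) for 5 min at ~22 deg C, then incubated with compound 15 min before 400 uM selenite. A first-read NADPH fluorescence drop versus no-compound background flagged substrates.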
LDHA block – LDHA (human) enzyme inhibition | P00338 | actives 0.15% (n = 480,000) | AID 1347041 | activity change, % (values are at about 110 or 230 µM) | purified LDHA, NADH/diaphorase-resazurin fluorescence; active compounds read low; in the data active = activity change below about -30%; inconclusive = mostly about -25% to -30%;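 also: plate controls were DMSO wells for no effect and wells without enzyme for full effect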
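Remaining NADH was detected by diaphorase (0.133 mg/mL) converting 37 µM resazurin to fluorescent resorufin, read at 0 and 20 minutes. The preceding 5-minute room-temperature reaction used 2 nM LDHA, 0.2 mM sodium pyruvate and 0.06 mM NADH at pH 7.4.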
* = called active by the depositor; [ ] = dose if it differs, or a comment. Only some compounds are listed: those with a hit (about 1.1% of all), similar ones and a draw of the others. Unless noted, calls follow the shape of the dose curve; as a rule, active = well fitted curve in the direction sought with a large enough effect; inconclusive = small, poorly fitted or top-dose-only effect, or another doubt; inactive = no such curve, though single readings can be large; an effect the other way counts as inactive or inconclusive. Unless noted, % is scaled to controls: 0 for no effect and ±100 for the full control effect.

`O=C(C[n+]1c2ccccc2cc2ccccc21)c1ccc(F)cc1` gave TrxR1 inh -24%, TrxR1 substrate 8% and LDHA block -45*.
For O=c1cc(-c2ccccc2Cl)oc2ccc([N+](=O)[O-])c(O)c12 the results were TrxR1 inh 2%[57.1 µM], Integrin act MD 6%, PI4K2A block -1, TrxR1 substrate -10% and LDHA block 5.
For CCCC/C(=N\NC(C)=O)c1ccccc1 the results were LDHA block 0.
For COc1cc(NS(=O)(=O)c2cccc(Cl)c2C)cc2sc(NC(C)=O)nc12 the results were LDHA block 20.
For COC(=O)C(CC(C)C)N1CCC(=O)c2ccccc2S1(=O)=O (stereo unspecified) the results were TrxR1 inh -36%, Integrin act MD 26%, PI4K2A block -5, GALK inhibitor 0%, TrxR1 substrate -3% and LDHA block -2.
`CSc1ncc(C(=O)Nc2ccccc2C)c(-c2ccccc2)n1` gave LDHA block 3.
For Cc1cccc(NC(=O)c2ccc(OC3CSC3)cc2)c1 the results were TrxR1 inh 14%, Integrin act MD -10%, PI4K2A block -50*, GALK inhibitor 6%, TrxR1 substrate 8% and LDHA block -2.
For CCCn1nc([N+](=O)[O-])c(C(C#N)c2nc3ccccc3o2)c(Cl)c1=O (stereo unspecified) the results were TrxR1 inh 11µM*, Integrin act MD 12%, PI4K2A block -11, GALK inhibitor -3%, TrxR1 substrate -15% and LDHA block 1.
Screening O=[N+]([O-])c1ccc(/C=N/Nc2ccc3ccccc3c2)o1 returned TrxR1 inh inconclusive, Integrin act MD -20%, PI4K2A block -15, GALK inhibitor 2%, TrxR1 substrate -17% and LDHA block 3.
For c1ccc2nc(-c3nc4ccccc4[nH]3)ccc2c1 the results were TrxR1 inh 16%, Integrin act MD -7%, PI4K2A block -66*, GALK inhibitor 8%, TrxR1 substrate 16% and LDHA block 1.
Screening CN(CCC#N)C(=O)COC(=O)c1c2c(nc3ccccc13)/C(=C/c1ccco1)CC2 returned TrxR1 inh 5.6µM*, Integrin act MD -2%, PI4K2A block -53*, GALK inhibitor 0%, TrxR1 substrate -3% and LDHA block 14.
Screening CCOC(=O)CCCCC(=O)c1[nH]c(=O)[nH]c1CSc1nc(C)cc(=O)[nH]1 returned TrxR1 inh 3.2µM*, Integrin act MD 4%, PI4K2A block 0, GALK inhibitor -1%, TrxR1 substrate 11% and LDHA block -2.
For CC(C)(C)c1ccc(O)c(/C=N\O)c1 the results were TrxR1 inh 1%[57.1 µM], Integrin act MD -4%, PI4K2A block 5, GALK inhibitor -5%, TrxR1 substrate -4% and LDHA block -7.
`CCCCOc1ccc(CNC(=O)c2ncoc2-c2cccs2)cc1` gave LDHA block -8.
Screening O=C1C=CC(=O)N1c1ccc(OC(F)F)cc1 returned TrxR1 inh 1.1µM*, Integrin act MD -48%, PI4K2A block 14, TrxR1 substrate 8% and LDHA block 1.
`Cc1ccc(-c2cnc(SCC(=O)Nc3ccccc3C)o2)cc1C` gave LDHA block -12.
For Cc1[nH]c2ccccc2c1C(=O)CN1CCC(C)CC1 the results were TrxR1 inh 35µM*, Integrin act MD -5%, PI4K2A block 4, GALK inhibitor -1%, TrxR1 substrate -4% and LDHA block -7.
COc1ccc(C2=CC3=C(Br)C(=O)C(C)(OC(=O)c4ccc(Cl)nc4)C(=O)C3=CO2)cc1 (stereo unspecified) was read as TrxR1 inh 13µM*, Integrin act MD -4%, PI4K2A block -15, GALK inhibitor -1%, TrxR1 substrate 8% and LDHA block 11.
O=C(Nc1ccc2ncccc2c1)c1ccccc1Cl was read as TrxR1 inh 14%, Integrin act MD 35%, PI4K2A block -1, GALK inhibitor 0%, TrxR1 substrate 1% and LDHA block -42*.
`CCOC(=O)c1sc2ccccc2c1OC(=O)c1ccc(C)cc1` gave TrxR1 inh 7%[57.1 µM], Integrin act MD -25%, PI4K2A block 3, GALK inhibitor 0%, TrxR1 substrate -21%[57.1 µM] and LDHA block -2.
Screening N#Cc1ccccc1-c1ccc(C(=O)O)o1 returned LDHA block -2.
For CCOc1ccccc1OCC(=O)NCc1ccco1 the results were TrxR1 inh 28µM*, Integrin act MD -16%, PI4K2A block -6, GALK inhibitor -2%, TrxR1 substrate 7% and LDHA block 10.
COc1cc(C=C2C(=O)C=CC2=O)ccc1O was read as PI4K2A block -56* and LDHA block -8.
For CCC(=O)N1CCc2cc(Br)cc(S(=O)(=O)N3CCCC(C(=O)Nc4cc(C)ccc4OC)C3)c21 (stereo unspecified) the results were TrxR1 inh 89µM*, PI4K2A block 3, TrxR1 substrate 0% and LDHA block 3.
`O=C(COC(=O)c1ccc([N+](=O)[O-])o1)NC1CCCC1` gave TrxR1 inh inconclusive, Integrin act MD 9%, PI4K2A block -12, TrxR1 substrate -2% and LDHA block 8.
Screening COC(=O)C1=NNC2(C)C(=O)N(c3ccc(C)cc3)C(=O)C12 (stereo unspecified) returned TrxR1 inh 25%, Integrin act MD 10µM*, PI4K2A block -3, GALK inhibitor 1%, TrxR1 substrate 3% and LDHA block -10.
